The text below walks through data of article PMC11006913.

Where a chain is given by its changes, count along the chain named.

Holding throughout (experiment): PBM; 200 nM protein, PBS
Common to all, as to details: dsDNA, one strand shown

Test [1] concerns the target NKX2-5 (Homo sapiens, UniProt P52952 125-210, R139K).
Test [2] has as its target NKX2-5 (Homo sapiens, UniProt P52952 125-210).
The target in test [3] is T1, NKX2-4 (Homo sapiens, UniProt Q9H2Z4 175-261, P217L).
T1 sequence: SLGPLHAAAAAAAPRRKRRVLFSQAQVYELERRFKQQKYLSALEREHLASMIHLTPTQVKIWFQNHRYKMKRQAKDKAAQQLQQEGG

Test [4] deals with T2, NKX2-4 (Homo sapiens, UniProt Q9H2Z4 175-261, T231S).
T2 sequence: T1 sequence with L43P, T57S

Test [5] deals with T3, NKX2-4 (Homo sapiens, UniProt Q9H2Z4 175-261).
T3 sequence: T1 sequence with L43P

For test [6], the target named is T4, NKX2-6 (Homo sapiens, UniProt A6NCS4 118-204, R150C).
T4 sequence: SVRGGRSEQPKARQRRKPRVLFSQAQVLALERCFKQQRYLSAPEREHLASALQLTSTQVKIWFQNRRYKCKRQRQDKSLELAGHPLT

In test [7] the target is T5, NKX2-6 (Homo sapiens, UniProt A6NCS4 118-204).
T5 sequence: T4 sequence with C33R

Test [8] addresses T6, NKX2-4 (Homo sapiens, UniProt Q9H2Z4 175-261, R246Q).
T6 sequence: T1 sequence with L43P, R72Q

For test [9], the target named is T7, NKX2-6 (Homo sapiens, UniProt A6NCS4 118-204, F151L).
T7 sequence: T4 sequence with C33R, F34L

The target in test [10] is NKX3-2 (Homo sapiens, UniProt P78367 192-278, P234S).
NKX3-2 (Homo sapiens, UniProt P78367 192-278, P234S), sequence (P78367 192-278 P234S): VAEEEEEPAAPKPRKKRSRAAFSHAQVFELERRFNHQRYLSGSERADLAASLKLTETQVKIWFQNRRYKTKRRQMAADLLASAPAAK
Test [11] has as its target NKX3-2 (Homo sapiens, UniProt P78367 192-278).
Test [12] deals with T8, VENTX (Homo sapiens, UniProt O95231 78-163, R121Q).
T8 sequence: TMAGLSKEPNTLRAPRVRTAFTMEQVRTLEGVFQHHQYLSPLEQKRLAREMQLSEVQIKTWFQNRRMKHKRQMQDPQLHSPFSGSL

The target of test [13] is T9, VENTX (Homo sapiens, UniProt O95231 78-163).
T9 sequence: T8 sequence with Q44R

Test [14] has as its target T10, VENTX (Homo sapiens, UniProt O95231 78-163, Y115F).
T10 sequence: T8 sequence with Y38F, Q44R

The target in another test is HOXB6 (Homo sapiens, UniProt P17509 132-218, K202E).
HOXB6, sequence (P17509 132-218 K202E): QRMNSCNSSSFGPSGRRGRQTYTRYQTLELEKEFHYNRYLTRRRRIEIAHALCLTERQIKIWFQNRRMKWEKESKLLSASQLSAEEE
In test [15] the target is HOXA2 (Homo sapiens, UniProt O43364 129-215, R185T).
HOXA2 (Homo sapiens, UniProt O43364 129-215, R185T), sequence (O43364 129-215 R185T): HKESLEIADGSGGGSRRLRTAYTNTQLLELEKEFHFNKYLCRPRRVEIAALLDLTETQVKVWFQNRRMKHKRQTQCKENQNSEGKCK
Test [16] deals with HOXA2 (Homo sapiens, UniProt O43364 129-215, R185K).
HOXA2 (Homo sapiens, UniProt O43364 129-215, R185K), sequence (O43364 129-215 R185K): as the sequence (O43364 129-215 R185T) above, with T57K counted along it
Test [17] has as its target HOXA2 (Homo sapiens, UniProt O43364 129-215, Y150S).
Test [18] concerns the target HOXA2 (Homo sapiens, UniProt O43364 129-215).
Another test deals with PRRX1 (Homo sapiens, UniProt P54821 80-166, F113S).
PRRX1, sequence (P54821 80-166 F113S): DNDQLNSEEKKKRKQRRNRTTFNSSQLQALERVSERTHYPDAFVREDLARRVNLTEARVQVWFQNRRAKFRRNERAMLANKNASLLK

NKX3-2 (Homo sapiens, UniProt P78367 192-278), sequence (P78367 192-278): as the sequence (P78367 192-278 P234S) above, with S43P counted along it
NKX2-5 (Homo sapiens, UniProt P52952 125-210, R139K), sequence (P52952 125-210 R139K): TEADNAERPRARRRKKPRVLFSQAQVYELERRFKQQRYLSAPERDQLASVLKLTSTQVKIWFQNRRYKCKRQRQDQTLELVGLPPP
NKX2-5 (Homo sapiens, UniProt P52952 125-210), sequence (P52952 125-210): as the sequence (P52952 125-210 R139K) above, with K15R counted along it
HOXA2 (Homo sapiens, UniProt O43364 129-215, Y150S), sequence (O43364 129-215 Y150S): as the sequence (O43364 129-215 R185T) above, with Y22S, T57R counted along it
HOXA2 (Homo sapiens, UniProt O43364 129-215), sequence (O43364 129-215): as the sequence (O43364 129-215 R185T) above, with T57R counted along it

On to CCCGGCGG, for which the binding signal was 8.56 upbm affinity estimate (log intensity, higher = more binding, comparable within an allelic series) with NKX2-5 [1] and 8.58 upbm affinity estimate (log intensity, higher = more binding, comparable within an allelic series) with NKX2-5 [2].
Turning to GTACTTAA, the binding signal is 13.1 upbm affinity estimate (log intensity, higher = more binding, comparable within an allelic series) with NKX2-5 [1]; 12.8 upbm affinity estimate (log intensity, higher = more binding, comparable within an allelic series) in the test with NKX2-4 [3]; 13.2 upbm affinity estimate (log intensity, higher = more binding, comparable within an allelic series) with NKX2-4 [4]; 12.6 upbm affinity estimate (log intensity, higher = more binding, comparable within an allelic series) with NKX2-4 [5]; 12 upbm affinity estimate (log intensity, higher = more binding, comparable within an allelic series) in the test with NKX2-6 [6]; 13.9 upbm affinity estimate (log intensity, higher = more binding, comparable within an allelic series) in the test with NKX2-6 [7]. The binding signal was 13.3 upbm affinity estimate (log intensity, higher = more binding, comparable within an allelic series) with NKX2-4 [8]; 11.2 upbm affinity estimate (log intensity, higher = more binding, comparable within an allelic series) in the test with NKX2-6 [9]; 12.7 upbm affinity estimate (log intensity, higher = more binding, comparable within an allelic series) with NKX3-2 [10]; 12.9 upbm affinity estimate (log intensity, higher = more binding, comparable within an allelic series) with NKX2-5 [2]; 12.8 upbm affinity estimate (log intensity, higher = more binding, comparable within an allelic series) with NKX3-2 [11].
For the sequence CCACTTCA, the binding signal with NKX2-5 [1] was 12.9 upbm affinity estimate (log intensity, higher = more binding, comparable within an allelic series); in the test with NKX2-4 [3] it was 12.9 upbm affinity estimate (log intensity, higher = more binding, comparable within an allelic series); with NKX2-4 [4], 13.2 upbm affinity estimate (log intensity, higher = more binding, comparable within an allelic series); with NKX2-4 [5] it was 12.7 upbm affinity estimate (log intensity, higher = more binding, comparable within an allelic series); with NKX2-6 [6], 12 upbm affinity estimate (log intensity, higher = more binding, comparable within an allelic series); with NKX2-6 [7] it was 13.7 upbm affinity estimate (log intensity, higher = more binding, comparable within an allelic series). The binding signal was 13.4 upbm affinity estimate (log intensity, higher = more binding, comparable within an allelic series) in the test with NKX2-4 [8]; 11 upbm affinity estimate (log intensity, higher = more binding, comparable within an allelic series) in the test with NKX2-6 [9]; 12.8 upbm affinity estimate (log intensity, higher = more binding, comparable within an allelic series) with NKX3-2 [10]; 12.9 upbm affinity estimate (log intensity, higher = more binding, comparable within an allelic series) with NKX2-5 [2]; 12.8 upbm affinity estimate (log intensity, higher = more binding, comparable within an allelic series) in the test with NKX3-2 [11].
Turning to CGGTCCAA, the binding signal in the test with NKX2-5 [1] is 8.45 upbm affinity estimate (log intensity, higher = more binding, comparable within an allelic series); with NKX2-5 [2], 8.42 upbm affinity estimate (log intensity, higher = more binding, comparable within an allelic series).
As to GCACTTAA, the binding signal with NKX2-5 [1] is 13.1 upbm affinity estimate (log intensity, higher = more binding, comparable within an allelic series); in the test with NKX2-4 [3] it was 12.6 upbm affinity estimate (log intensity, higher = more binding, comparable within an allelic series); in the test with VENTX [12], 10.2 upbm affinity estimate (log intensity, higher = more binding, comparable within an allelic series); with VENTX [13] it was 10.9 upbm affinity estimate (log intensity, higher = more binding, comparable within an allelic series); with NKX2-4 [4], 13 upbm affinity estimate (log intensity, higher = more binding, comparable within an allelic series); in the test with VENTX [14], 10.3 upbm affinity estimate (log intensity, higher = more binding, comparable within an allelic series). Also, the binding signal with NKX2-4 [5] is 12.5 upbm affinity estimate (log intensity, higher = more binding, comparable within an allelic series); with HOXB6 it was 9.75 upbm affinity estimate (log intensity, higher = more binding, comparable within an allelic series); with HOXA2 [15], 10.2 upbm affinity estimate (log intensity, higher = more binding, comparable within an allelic series); with NKX2-6 [6] it was 12 upbm affinity estimate (log intensity, higher = more binding, comparable within an allelic series); with NKX2-6 [7] it was 13.8 upbm affinity estimate (log intensity, higher = more binding, comparable within an allelic series); with HOXA2 [16], 12.3 upbm affinity estimate (log intensity, higher = more binding, comparable within an allelic series). Moreover, the binding signal is 13.2 upbm affinity estimate (log intensity, higher = more binding, comparable within an allelic series) in the test with NKX2-4 [8]; 11.6 upbm affinity estimate (log intensity, higher = more binding, comparable within an allelic series) with NKX2-6 [9]; 10.8 upbm affinity estimate (log intensity, higher = more binding, comparable within an allelic series) with HOXA2 [17]; 12.9 upbm affinity estimate (log intensity, higher = more binding, comparable within an allelic series) with NKX3-2 [10]; 10.4 upbm affinity estimate (log intensity, higher = more binding, comparable within an allelic series) in the test with HOXA2 [18]; 13 upbm affinity estimate (log intensity, higher = more binding, comparable within an allelic series) with NKX2-5 [2]. The binding signal with NKX3-2 [11] was 13.1 upbm affinity estimate (log intensity, higher = more binding, comparable within an allelic series).
CACGCGTG: the binding signal in the test with NKX2-5 [1] is 8.8 upbm affinity estimate (log intensity, higher = more binding, comparable within an allelic series); in the test with PRRX1, 9.36 upbm affinity estimate (log intensity, higher = more binding, comparable within an allelic series); with NKX2-5 [2], 8.74 upbm affinity estimate (log intensity, higher = more binding, comparable within an allelic series).
With ACGGCTGG, the binding signal is 8.82 upbm affinity estimate (log intensity, higher = more binding, comparable within an allelic series) in the test with NKX2-5 [1] and 8.82 upbm affinity estimate (log intensity, higher = more binding, comparable within an allelic series) with NKX2-5 [2].
Consider CCACTTTA, for which the binding signal with NKX2-5 [1] is 12.7 upbm affinity estimate (log intensity, higher = more binding, comparable within an allelic series); in the test with NKX2-4 [3], 12.6 upbm affinity estimate (log intensity, higher = more binding, comparable within an allelic series); with NKX2-4 [4], 13 upbm affinity estimate (log intensity, higher = more binding, comparable within an allelic series); with NKX2-4 [5], 12.5 upbm affinity estimate (log intensity, higher = more binding, comparable within an allelic series); with NKX2-6 [6], 12 upbm affinity estimate (log intensity, higher = more binding, comparable within an allelic series); with NKX2-6 [7], 13.5 upbm affinity estimate (log intensity, higher = more binding, comparable within an allelic series). Moreover, the binding signal in the test with NKX2-4 [8] is 13.1 upbm affinity estimate (log intensity, higher = more binding, comparable within an allelic series); with NKX2-6 [9] it was 10.8 upbm affinity estimate (log intensity, higher = more binding, comparable within an allelic series); with NKX3-2 [10] it was 13 upbm affinity estimate (log intensity, higher = more binding, comparable within an allelic series); in the test with NKX2-5 [2], 12.7 upbm affinity estimate (log intensity, higher = more binding, comparable within an allelic series); with NKX3-2 [11], 13.1 upbm affinity estimate (log intensity, higher = more binding, comparable within an allelic series).
As for ACGCGCAG, the binding signal with NKX2-5 [1] was 8.62 upbm affinity estimate (log intensity, higher = more binding, comparable within an allelic series); with PRRX1 it was 9.07 upbm affinity estimate (log intensity, higher = more binding, comparable within an allelic series); with NKX2-6 [6] it was 9.46 upbm affinity estimate (log intensity, higher = more binding, comparable within an allelic series); with NKX2-5 [2], 8.69 upbm affinity estimate (log intensity, higher = more binding, comparable within an allelic series).
For the sequence CGGACCCG, the binding signal is 8.84 upbm affinity estimate (log intensity, higher = more binding, comparable within an allelic series) with NKX2-5 [1]; 8.97 upbm affinity estimate (log intensity, higher = more binding, comparable within an allelic series) with HOXB6; 8.79 upbm affinity estimate (log intensity, higher = more binding, comparable within an allelic series) in the test with NKX2-5 [2].
Regarding ATTACGTA, the binding signal with NKX2-5 [1] was 10.3 upbm affinity estimate (log intensity, higher = more binding, comparable within an allelic series); with NKX2-5 [2], 10.3 upbm affinity estimate (log intensity, higher = more binding, comparable within an allelic series).
For the sequence AATTAGCT, the binding signal with NKX2-5 [1] was 10.5 upbm affinity estimate (log intensity, higher = more binding, comparable within an allelic series); with VENTX [12], 11.7 upbm affinity estimate (log intensity, higher = more binding, comparable within an allelic series); with PRRX1, 11.1 upbm affinity estimate (log intensity, higher = more binding, comparable within an allelic series); with VENTX [14], 11.4 upbm affinity estimate (log intensity, higher = more binding, comparable within an allelic series); with NKX2-5 [2], 10.6 upbm affinity estimate (log intensity, higher = more binding, comparable within an allelic series).
With AAGTACCT, the binding signal was 12.6 upbm affinity estimate (log intensity, higher = more binding, comparable within an allelic series) in the test with NKX2-5 [1]; 12.5 upbm affinity estimate (log intensity, higher = more binding, comparable within an allelic series) with NKX2-4 [3]; 12.9 upbm affinity estimate (log intensity, higher = more binding, comparable within an allelic series) in the test with NKX2-4 [4]; 12.4 upbm affinity estimate (log intensity, higher = more binding, comparable within an allelic series) in the test with NKX2-4 [5]; 11.7 upbm affinity estimate (log intensity, higher = more binding, comparable within an allelic series) with NKX2-6 [6]; 13.4 upbm affinity estimate (log intensity, higher = more binding, comparable within an allelic series) in the test with NKX2-6 [7]. The binding signal with NKX2-4 [8] is 12.9 upbm affinity estimate (log intensity, higher = more binding, comparable within an allelic series); in the test with NKX2-6 [9] it was 10.6 upbm affinity estimate (log intensity, higher = more binding, comparable within an allelic series); in the test with NKX3-2 [10], 12.6 upbm affinity estimate (log intensity, higher = more binding, comparable within an allelic series); in the test with NKX2-5 [2], 12.4 upbm affinity estimate (log intensity, higher = more binding, comparable within an allelic series); with NKX3-2 [11] it was 12.6 upbm affinity estimate (log intensity, higher = more binding, comparable within an allelic series).
For the sequence CCAGCGCG, the binding signal is 8.57 upbm affinity estimate (log intensity, higher = more binding, comparable within an allelic series) in the test with NKX2-5 [1] and 8.52 upbm affinity estimate (log intensity, higher = more binding, comparable within an allelic series) with NKX2-5 [2].
